Screening results as filed in PubChem.
USP30 block – inhibitors of human USP30 deubiquitinase; Ubiquitin carboxyl-terminal hydrolase 30 (Homo sapiens), Q70CQ3; purified USP30, Ub-rhodamine cleavage fluorescence; inhibition, % at 25 µM; 47,000 tested, 5.3% active; AID 1645860, 2021
Target sequence (Q70CQ3 whole entry, looked up): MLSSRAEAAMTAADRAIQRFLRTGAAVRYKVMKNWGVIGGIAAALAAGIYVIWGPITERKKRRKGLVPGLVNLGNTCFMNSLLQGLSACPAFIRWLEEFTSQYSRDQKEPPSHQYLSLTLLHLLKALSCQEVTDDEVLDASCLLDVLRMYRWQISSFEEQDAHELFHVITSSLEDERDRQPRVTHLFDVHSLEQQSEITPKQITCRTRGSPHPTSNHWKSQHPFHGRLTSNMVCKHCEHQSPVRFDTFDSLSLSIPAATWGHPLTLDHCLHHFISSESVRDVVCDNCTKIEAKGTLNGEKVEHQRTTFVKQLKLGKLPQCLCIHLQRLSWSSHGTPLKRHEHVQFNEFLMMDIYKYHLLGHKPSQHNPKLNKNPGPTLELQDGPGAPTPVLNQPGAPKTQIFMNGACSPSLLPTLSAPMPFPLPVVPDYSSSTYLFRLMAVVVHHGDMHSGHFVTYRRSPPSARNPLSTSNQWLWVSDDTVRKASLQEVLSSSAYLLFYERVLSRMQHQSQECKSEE
USP8 block – inhibitors of human USP8 deubiquitinase | Ubiquitin carboxyl-terminal hydrolase 8 (Homo sapiens), P40818 | purified USP8, Ub-rhodamine cleavage fluorescence, 30 min | inhibition, % at 20 µM | 47,000 tested, 4.2% active
USP28 inh – inhibitors of human USP28 deubiquitinase | Ubiquitin carboxyl-terminal hydrolase 28 (Homo sapiens), Q96RU2 | purified USP28, Ub-rhodamine cleavage fluorescence, 30 min | inhibition, % at 25 µM | 47,000 tested, 3% active | AID 1645857, 2021
USP17 block – inhibitors of human USP17 deubiquitinase. 47,000 tested, 6.5% active. inhibition, % at 50 µM. AID 1645855, 2021. purified USP17, Ub-rhodamine cleavage fluorescence, 3 h
USP10 inh – inhibitors of human USP10 deubiquitinase | Ubiquitin carboxyl-terminal hydrolase 10 (Homo sapiens), Q14694 | purified USP10, Ub-rhodamine fluorescence, 60 min | 47,000 tested, 1.1% active | inhibition, % at 20 µM
An asterisk follows results filed as active; . = no result given. Sampled rows, rich in hits. Any-hit rate of the full collection: about 13%. No stated cut-off is given here; in the data, active means inhibition above about 30%; inactive means the rest.

SMILES	USP30 block	USP8 block	USP28 inh	USP17 block	USP10 inh
O=C(NCc1ccc2c(c1)OCO2)c1nn(C23CC4CC(CC(C4)C2)C3)cc1[N+](=O)[O-]	62.2*	-30.0	25.4	6.5	9.6
COc1cccc(-c2nc(C(N)=O)c3[nH]c(=O)n(-c4cccc(Cl)c4)c3n2)c1OC	-109.7	-11.9	-17.2	50.7*	-7.7
CCC(=O)N1CCc2cc(C(=O)Nc3ccccc3OC)ccc21	17.4	1.1	43.3*	8.2	0.0
CCc1ccc(-c2nc(SCC(=O)c3c(N)n(C4CC4)c(=O)[nH]c3=O)n[nH]2)cc1	-242.0	36.1*	-58.5	43.6*	-8.7
COc1ccc(C(=O)N(Cc2ccc(C)cc2)Cc2ccco2)cc1	34.3*	11.7	29.5	32.6*	8.7
O=C(NCCN1CCOCC1)c1ccc(-n2cccn2)c(C#Cc2cccnc2)c1	4.9	-55.0	-4.5	-7.5	-3.8
COc1ccc(-n2c(-c3ccccc3)cn3c(-c4ccccc4)c(-c4ccccc4)nc23)cc1	59.2*	80.2*	22.7	54.8*	4.6
N#Cc1c(Cl)cccc1Oc1ccc(S(=O)(=O)N2CCC(O)CC2)cc1	18.4	-0.2	16.7	66.1*	-1.1
CCn1ccc(C(=O)N2CC(C(=O)NC3CCCC3)C3(CCOCC3)C2)n1 (stereo unspecified)	-0.2	0.9	-2.1	5.4	-1.0
COc1ccc(-c2nc3cnccc3o2)cc1NC(=O)c1cccc(F)c1	-28.0	-1.5	-9.4	49.3*	-2.5
O=C(c1nnn(-c2ccccc2)n1)N1CCC(Cc2ccccc2)CC1	30.9*	0.6	39.2*	10.4	6.6
Cc1ccc2c(c1)NC(=O)C(C(=O)NCc1ccccc1)O2 (stereo unspecified)	-5.3	-4.0	-10.1	-0.1	1.7
CCC1Cc2c(nc(N)c3c(N)nc(N4CCCCC4)c(C#N)c23)O1 (stereo unspecified)	-223.5	76.7*	-29.3	23.7	-10.2
Cn1cc(S(=O)(=O)N2CCCC2)cc1C(=O)Nc1ccccc1F	16.6	20.7	10.4	5.1	0.0
CCN(CC)c1nc(F)c2c(c1F)S(=O)(=O)CCN2Cc1cccnc1	7.8	89.9*	8.4	57.8*	-5.8
O=C(Nc1cccc(-c2ccc(N3CCCC3)nn2)c1)c1c(F)cccc1F	2.1	9.7	22.2	31.2*	6.3
O=C(NCc1cccc(Cl)c1)c1cc(CN2CCOCC2)on1	16.2	0.5	0.5	-0.7	2.4
Cc1nc(NCc2ccccc2F)ncc1C(=O)NCc1ccccc1	24.0	15.7	4.2	45.6*	4.0
Cc1cc(C)cc(Oc2nc3cc(C)nn3c3ccccc23)c1	15.1	8.5	-4.5	-4.9	0.3
CC1CCCN(C(=O)c2cn(-c3cc(N4CCCCC4)ncn3)cn2)C1 (stereo unspecified)	8.4	-4.1	13.2	5.6	0.5
COc1cc(C2CCN(C(=O)c3ccccc3Cl)CC2)on1	17.3	8.0	3.2	8.9	2.2
CC(C)c1nc2c(c(=O)c3ccccc3n2C)c(=O)n1CCc1ccccc1	49.7*	0.9	35.0*	3.9	6.8
CCCCCCN1C(=O)[C@@H]2Cc3ccccc3CN2C1=O	10.9	-0.2	8.0	17.8	3.1
O=C(Nc1nc2c(s1)COCC2)c1cc(-c2ccco2)[nH]n1	-21.7	86.0*	64.0*	72.9*	-6.1
COc1ccc(C2C3=C(CC(c4ccc(C)cc4)CC3=O)Nc3ccccc3N2C(=O)c2ccccc2)cc1 (stereo unspecified)	11.7	24.4	12.8	23.4	-3.1
SMILES	USP30 block	USP8 block	USP28 inh	USP17 block	USP10 inh
O=C1C2CSCN2C(=O)N1c1ccccc1F (stereo unspecified)	.	3.5	.	9.5	0.0
COc1ccc(-c2cn3c(-c4ccccc4)c(-c4ccccc4)nc3n2CCc2ccccc2)cc1	-13.3	72.8*	-1.9	26.6	4.2
COc1ccc(-c2nnn(CC(=O)Nc3ccccc3)n2)cc1	45.9*	1.7	39.3*	48.8*	10.0
O=C(COc1ccc(F)cc1)NC(c1ccc(F)cc1)c1nnc(-c2ccccc2)o1 (stereo unspecified)	10.8	-0.6	4.8	6.3	0.6
CCCNCc1cc(=O)n2[nH]c(NCc3ccccc3Cl)nc2n1	.	5.0	.	3.2	1.1
Cc1ccc(S(=O)(=O)N2C(=O)CCC2C(=O)Nc2ccccc2C)cc1 (stereo unspecified)	-10.5	-33.2	-4.5	0.5	0.7
